In the OligoGym collection:

What follows are sequences tested against CDKL2 (assay: pooled miR-30 sensor sort-seq; sequence = guide strand). Conditions: shRNA.
Further: reference of the scale not given here.

Which sensor-assay potency score (higher = more potent) does the source give for TTTCAGGCAACCTTACTCCAGC here?
The sensor-assay potency score (higher = more potent) was -0.594.

Which sensor-assay potency score (higher = more potent) does the source give for TTTGTCATCGTCACTTTCTAAG here?
Its sensor-assay potency score (higher = more potent) is -0.977.

With TAGTAACTTGATTTCTCGCATT as the sequence, how does the sensor-assay potency score (higher = more potent) read?
The sensor-assay potency score (higher = more potent) was -0.927.

How did the sensor-assay potency score (higher = more potent) turn out when TTTAGTAACTTGATTTCTCGCA was run?
Its sensor-assay potency score (higher = more potent) is 0.263.

With TTAGTAACTTGATTTCTCGCAT as the sequence, how does the sensor-assay potency score (higher = more potent) read?
Its sensor-assay potency score (higher = more potent) is 0.346.

Which sensor-assay potency score (higher = more potent) does the source give for TAGATAAAGAAACATTTCTGGC here?
Its sensor-assay potency score (higher = more potent) is -0.719.

The sequences below were run against CDKN2B in the same assay as above. Conditions: shRNA.

With TAGTCTGACCTCTGCACCCTGA as the sequence, how does the sensor-assay potency score (higher = more potent) read?
The sensor-assay potency score (higher = more potent) was -1.07.

AGGTACCCTGCAACGTCGCGGT was tested. Which sensor-assay potency score (higher = more potent) did it give?
Its sensor-assay potency score (higher = more potent) is -1.5.

With TGCACCGGTCGGGTGAGAGTGG as the sequence, how does the sensor-assay potency score (higher = more potent) read?
The sensor-assay potency score (higher = more potent) was -1.46.

TAAGAAAATAAAGTCGTTGTGG was tested. Which sensor-assay potency score (higher = more potent) did it give?
The sensor-assay potency score (higher = more potent) was 0.511.

With AAACGGTTGACTCCGTTGGGAT as the sequence, how does the sensor-assay potency score (higher = more potent) read?
Its sensor-assay potency score (higher = more potent) is -1.42.

With TCATCCTGTGTAGTCTGCCTGC as the sequence, how does the sensor-assay potency score (higher = more potent) read?
The sensor-assay potency score (higher = more potent) was -0.705.

With TCCCGAAACGGTTGACTCCGTT as the sequence, how does the sensor-assay potency score (higher = more potent) read?
Its sensor-assay potency score (higher = more potent) is -1.06.

For TTTTTCAGCAATCTTTTGGGAA, which sensor-assay potency score (higher = more potent) is on record?
Its sensor-assay potency score (higher = more potent) is -0.00426.

For TTCCAGGAGCTGTCGCACCTTC, which sensor-assay potency score (higher = more potent) is on record?
The sensor-assay potency score (higher = more potent) was -0.732.

How did the sensor-assay potency score (higher = more potent) turn out when ATCATGCACCGGTCGGGTGAGA was run?
The sensor-assay potency score (higher = more potent) was -1.72.

With TAGCATCTGTCGTCGCTTGCAC as the sequence, how does the sensor-assay potency score (higher = more potent) read?
Its sensor-assay potency score (higher = more potent) is -0.163.

TTTAGCATCTGTCGTCGCTTGC was tested. Which sensor-assay potency score (higher = more potent) did it give?
Its sensor-assay potency score (higher = more potent) is 0.0347.

How did the sensor-assay potency score (higher = more potent) turn out when TATTTCTTAGTCTGACCTCTGC was run?
The sensor-assay potency score (higher = more potent) was -0.197.

With TTGACTCCGTTGGGATCCGCGC as the sequence, how does the sensor-assay potency score (higher = more potent) read?
Its sensor-assay potency score (higher = more potent) is -1.43.

Which sensor-assay potency score (higher = more potent) does the source give for TTAACTGAGAGCCACTAGTTAT here?
The sensor-assay potency score (higher = more potent) was -1.26.

For TTTACTGCATAAGTGCATCTAT, which sensor-assay potency score (higher = more potent) is on record?
Its sensor-assay potency score (higher = more potent) is 0.135.

Which sensor-assay potency score (higher = more potent) does the source give for TGCGCAGGTACCCTGCAACGTC here?
The sensor-assay potency score (higher = more potent) was -1.43.

For TGTCGCACCTTCTCCACTAGTC, which sensor-assay potency score (higher = more potent) is on record?
Its sensor-assay potency score (higher = more potent) is -0.304.

TAATTTACTGCATAAGTGCATC was tested. Which sensor-assay potency score (higher = more potent) did it give?
Its sensor-assay potency score (higher = more potent) is -0.823.

For TTGGAGTGAACGCATCGACTGC, which sensor-assay potency score (higher = more potent) is on record?
The sensor-assay potency score (higher = more potent) was -0.833.

With TTTTAGCATCTGTCGTCGCTTG as the sequence, how does the sensor-assay potency score (higher = more potent) read?
The sensor-assay potency score (higher = more potent) was 0.0607.

How did the sensor-assay potency score (higher = more potent) turn out when TATAATGATCAAGCAACCCTGG was run?
The sensor-assay potency score (higher = more potent) was 0.0689.

With TTTCTTAGTCTGACCTCTGCAC as the sequence, how does the sensor-assay potency score (higher = more potent) read?
The sensor-assay potency score (higher = more potent) was 0.0018.

Each sequence was assayed against CEACAM7 in the same assay as above. Conditions: shRNA.

ATATCTTTGTTCTCCACCGGAT was tested. Which sensor-assay potency score (higher = more potent) did it give?
The sensor-assay potency score (higher = more potent) was -0.501.

Which sensor-assay potency score (higher = more potent) does the source give for AATATCTTTGTTCTCCACCGGA here?
Its sensor-assay potency score (higher = more potent) is -0.351.

With TACTTCTTCATTCACAAGATTT as the sequence, how does the sensor-assay potency score (higher = more potent) read?
The sensor-assay potency score (higher = more potent) was -1.52.

TCGATAGTTGGCATGCACCCTT was tested. Which sensor-assay potency score (higher = more potent) did it give?
The sensor-assay potency score (higher = more potent) was -0.656.

For TTGACTTATATTTTTTACATAT, which sensor-assay potency score (higher = more potent) is on record?
The sensor-assay potency score (higher = more potent) was -1.26.

How did the sensor-assay potency score (higher = more potent) turn out when ATATCCTATAATTCGATAGTTG was run?
The sensor-assay potency score (higher = more potent) was -1.04.

How did the sensor-assay potency score (higher = more potent) turn out when TTCATTCACAAGATTTTCTTTT was run?
The sensor-assay potency score (higher = more potent) was -0.349.

How did the sensor-assay potency score (higher = more potent) turn out when AACTCTAACAGGGACCACCGTG was run?
Its sensor-assay potency score (higher = more potent) is -1.13.

TAGAATTGTCTGGTTACTTCTT was tested. Which sensor-assay potency score (higher = more potent) did it give?
The sensor-assay potency score (higher = more potent) was -0.107.

For TATTGTCTCTCGACCGTTGTGT, which sensor-assay potency score (higher = more potent) is on record?
The sensor-assay potency score (higher = more potent) was 0.904.

How did the sensor-assay potency score (higher = more potent) turn out when TTCTTTTATAACGTGTAGGGTA was run?
The sensor-assay potency score (higher = more potent) was -0.399.
